Results published in PubChem BioAssay AID1159580 (chemical genetic matrix, 2015).
Hit rate of the full screen: of about 5,500 compounds, about 2,000 (36%) were called active. About 18% were inconclusive and are not listed. No stated cut-off is given here; in the data, active means normalized growth mostly below about 0.91 (no sharp cut-off); inconclusive means no clear call, values can overlap the other calls; inactive means mostly above about 0.92. The list shows a part of the results.

Assay: chemical genetic growth profiling, strain panel (AID 1159580);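 further: tested at 20 µM; growth read once vehicle control cultures reached saturation at 30 °C; 1 = growth at the plate median or of vehicle wells; lower values mean less growth of the strain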
Settings: S. cerevisiae deletion strains, growth OD
[1] = locus YGR229C, strain SMI1, hits give low values
[2] = locus YJR075W, strain HOC1, hits give low values
[3] = locus YMR263W, strain SAP30, hits give low values
[4] = locus YMR307W, strain GAS1, hits give low values
[5] = locus YNL153C, strain GIM3, hits give low values
[6] = locus YNL322C, strain KRE1, hits give low values

Measured: normalized growth

CC(C)c1ccc2c(c1)c(SC(C)(C)C)c(CC(C)(C)C(=O)O)n2Cc1ccc(Cl)cc1
inactive: locus YAL040C, strain CLN3, hits give low values 1.02 | locus YCL061C, strain MRC1 (second series), hits give low values 1 | locus YDR363W, strain ESC2, hits give low values 1 | locus YER002W, strain NOP16, hits give low values 1.03 | [1] 1.03 | [2] 1.02 | [3] 1.01 | [4] 1 | locus YNL128W, strain TEP1, hits give low values 0.967 | [5] 0.972 | locus YNL175C, strain NOP13, hits give low values 1.01 | locus YNL197C, strain WHI3, hits give low values 1.01 | locus YNL224C, strain SQS1, hits give low values 1.01 | [6] 1.01 | locus YOR083W, strain WHI5 (second series), hits give low values 0.992

NC(=O)N[C@@H]1O[C@H](CO)[C@@H](O)[C@H](O)[C@H]1O
inactive: locus YAL013W, strain DEP1, hits give low values 1.03 | locus YBR229C, strain ROT2, hits give low values 1.01 | locus YCL061C, strain MRC1, hits give low values 0.987 | locus YDL101C, strain DUN1, hits give low values 0.994 | locus YDR150W, strain NUM1, hits give low values 0.992 | locus YEL061C, strain CIN8, hits give low values 1.02 | locus YGR078C, strain PAC10, hits give low values 0.993 | [1] 1 | locus YHR030C, strain SLT2, hits give low values 1 | locus YHR087W, strain rtc3, hits give low values 1.01 | locus YJL187C, strain SWE1, hits give low values 1.01 | locus YJR043C, strain POL32, hits give low values 0.975 | [2] 1 | locus YKL190W, strain CNB1, hits give low values 1.01 | locus YLR039C, strain RIC1, hits give low values 1.02 | locus YLR058C, strain SHM2 (second series), hits give low values 1.01 | locus YLR085C, strain ARP6, hits give low values 1.07 | locus YLR262C, strain YPT6, hits give low values 0.981 | locus YML094W, strain GIM5, hits give low values 1.02 | locus YMR219W, strain ESC1, hits give low values 1.01 | [3] 0.999 | [4] 1.02 | [5] 0.989 | locus YNL298W, strain CLA4 (second series), hits give low values 1.05 | [6] 1 | locus YNR030W, strain Alg12, hits give low values 1.02 | locus YPL055C, strain LGE1, hits give low values 1.04 | locus YPL241C, strain CIN2, hits give low values 1.04 | locus YPR135W, strain CTF4, hits give low values 0.98
